MOR-DOR ag – agonists of OPRM1-OPRD1 heterodimerization, primary screen, cell-based, luminescence; AID 504326, 2011; 0.3% of 340,000 active; cells; activation, % at 9.3 µM;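 note: 0% = vehicle-treated cells and 100% = reference agonist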
MOR-DOR inv ag – inverse agonists of MOR-DOR heterodimerization, primary screen, cell-based, luminescence. cell-based MOR-DOR heterodimer luminescence, inverse agonism. 0.21% of 340,000 active. Mu-type opioid receptor (Homo sapiens) + Delta-type opioid receptor (Homo sapiens), …. AID 504357, 2011. inhibition, % at 9.3 µM; in the data active = inhibition above about 22%, passing the limit was not always enough;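 note: 0% = cells with DMSO and 100% = wells without cells with DMSO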
HTR5A ag ctr – HTR5A agonists in luminescence cell assay, primary screen, counter-screen for OPRM1-OPRD1 heterodimer agonist project, full-deck HTS; cell-based; activation, % at 9.3 µM; 0.61% of 340,000 active; in the data active = activation mostly above about 9.5%, no sharp cut-off; inactive = mostly below about 7.6%;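 note: 0% = cells with vehicle only and 100% = reference agonist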
Target sequence (P47898 whole entry, looked up): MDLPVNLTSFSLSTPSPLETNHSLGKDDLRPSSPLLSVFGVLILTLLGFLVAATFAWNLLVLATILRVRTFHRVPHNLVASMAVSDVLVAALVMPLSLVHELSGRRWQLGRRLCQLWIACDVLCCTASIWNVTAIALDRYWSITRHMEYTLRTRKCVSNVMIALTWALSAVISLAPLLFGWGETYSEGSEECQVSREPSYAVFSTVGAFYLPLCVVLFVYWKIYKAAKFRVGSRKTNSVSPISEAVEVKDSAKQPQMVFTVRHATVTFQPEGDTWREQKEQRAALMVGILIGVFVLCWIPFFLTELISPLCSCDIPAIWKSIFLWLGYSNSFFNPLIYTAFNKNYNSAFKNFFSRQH
HTR5A inv ctr – HTR5A inverse agonists in luminescence cell assay, primary screen, counter-screen for OPRM1-OPRD1 heterodimer inverse agonist project, full-deck HTS | 5-hydroxytryptamine receptor 5A (Homo sapiens), P47898 | HTR5A cell line, inverse agonism | inhibition, % at 9.3 µM | 0.083% of 340,000 active | AID 504634, 2011; in the data active = inhibition mostly above about 23%, no sharp cut-off; inactive = mostly below about 18%;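 note: 0% = cells with DMSO and 100% = no-cell wells with DMSO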
OPRM1-D1 ag cf – agonists of MOR-DOR heterodimerization, confirmation, cell-based, luminescence; 45% of 830 active; activation, % at 9.3 µM; cells, luminescence complementation; shares compounds with MOR-DOR ag;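 note: 0% = vehicle-treated cells and 100% = reference agonist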
HTR5A ag counter – HTR5A agonists in cells, counter-screen for OPRM1-OPRD1 heterodimer agonist project, cell-based, luminescence; activation, % at 9.3 µM; AID 504905, 2011; shares compounds with MOR-DOR ag; 8% of 830 active; HTR5A agonist counterscreen; in the data active = activation above about 17%;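 note: 0% = vehicle-treated cells and 100% = reference agonist response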
* marks the source's active call; other numbers are inactive results; i = inactive; . = no result given. Hits are enriched below; roughly 1.1% of the tested compounds scored in any of these assays. Cut-off read from the data, not from the text of the source, unless noted: active = activation above about 18%; inactive = the rest.

SMILES | MOR-DOR ag | MOR-DOR inv ag | HTR5A ag ctr | HTR5A inv ctr | OPRM1-D1 ag cf | HTR5A ag counter
Cc1onc(-c2c(F)cccc2Cl)c1C(=O)Nc1ccc(Cl)c(S(=O)(=O)N(C)C)c1 | -3 | 13 | -3 | 7 | . | .
O=P(CCCCCCCCCP(=O)(c1ccccc1)c1ccccc1)(c1ccccc1)c1ccccc1 | 21* | -112 | 6 | -43 | -1 | -5
Cc1ccc(C(=O)N/C(=C/c2ccc(Cl)cc2)C(=O)N2CCOCC2)cc1 | 3 | -20 | 4 | -10 | . | .
CCOC(=O)C1=C(c2ccccc2)NC(=O)NC1c1ccc(O)c(Cl)c1 (centres undefined) | 103* | i | 31* | -118 | 82* | 28*
CC(C)(C)NC(=O)CN(Cc1cccs1)C(=O)c1csnn1 | -1 | 4 | -3 | -14 | . | .
COc1ccc(-c2cc(-c3ccccc3)nc(NN)n2)cc1OC | -5 | 26 | -10 | 26 | . | .
COCCn1cnc2c1c(=O)[nH]c(=O)n2Cc1ccccc1 | -2 | 8 | 5 | -18 | . | .
O=C(Nc1cccc(-c2nc3ccccc3[nH]2)c1)c1cccc(NC(=O)c2ccco2)c1 | 88* | -459 | 7 | 13 | -2 | -1
Cc1nc(N2CCN(c3ccccn3)CC2)c2c(C)c(C(=O)N3CCN(c4ccc(F)cc4)CC3)sc2n1 | 167* | i | 0 | -1 | 239* | 5
CC(C)(C)OC(=O)NCc1ccc(CNC(=O)c2nc[nH]c2C(=O)N2CCN(c3ccccc3)CC2)cc1 | 0 | 3 | 4 | -37 | . | .
COc1ccc(CN(CC(O)COCc2ccccc2)S(=O)(=O)c2ccccc2Br)cc1 (centres undefined) | 0 | 1 | 0 | 1 | . | .
CCCCCC(=O)C(=O)c1ccc(O)cc1O | 0 | 1 | 1 | -4 | . | .
CN(C)C(CNC(=O)c1cccc(S(=O)(=O)Nc2ccc(SC(F)F)cc2)c1)c1ccccc1 (centres undefined) | 38* | -150 | -2 | 1 | 5 | 1
CNC(=O)Cn1ncc2c(C)n(Cc3ccc(C)cc3)c(C)c2c1=O | -2 | 11 | 0 | 25 | . | .
COc1ccc(CN(CCN(C)C)c2ccccn2)cc1 | -3 | 15 | 8 | -30 | . | .
CN1C2C=C(N(CCc3c[nH]c4ccccc34)C(=O)c3ccc(Cl)cc3)CC1CC2 (centres undefined) | 100* | i | 0 | -9 | 138* | 6
Cc1ccc(NC(=O)Cn2c(O)c(N=NC(N)=S)c3ccccc32)cc1 | 20* | -91 | 8 | -32 | 9 | 6
O=C(Nc1ccncc1)c1cc(-c2cccc(Br)c2)nc2ccccc12 | 52* | -336 | 26* | -56 | 11 | 6
O=C(N/N=C\c1c(O)ccc2ccccc12)c1ccc(O)cc1 | 0 | 0 | 6 | 13 | . | .
Cc1ccc(NC(=O)c2sc3ncn(CC(=O)N4CCOCC4)c(=O)c3c2C)c(Br)c1 | -2 | 11 | 0 | -2 | . | .
Cc1cc(Cl)ccc1OCCCC(=O)N/N=C/c1cccc([N+](=O)[O-])c1 | 21* | -110 | 5 | -9 | 2 | -7
Cc1ccc(S(=O)(=O)/N=C2\C=C(Nc3ccc(O)cc3)C(=O)c3ccccc32)cc1 | 16 | -64 | 0 | -7 | . | .
COc1ccc(N2C(=O)C(F)(F)C2c2ccc(C)cc2)cc1OC (centres undefined) | -1 | 3 | -4 | 10 | . | .
COc1ccc2[nH]c3c(=O)n(/N=C/[C@H]4C(C)C=C(C)CC4C)c(=O)[nH]c3c2c1 (some centres undefined) | 54* | -274 | 1 | -4 | 39* | 16
CNC[C@H](Cc1ccccc1)NC[C@@H](Cc1cccc2ccccc12)NCCc1ccc(C)cc1 | 30* | -167 | 1 | -11 | 4 | -1
COc1cc(CNC(C)c2ccccc2)cc(Cl)c1OCC(=O)Nc1ccccc1 (centres undefined) | 21* | -118 | -4 | 10 | 12 | 12
O=C1c2cccnc2C(=O)N1CO | -3 | 12 | 4 | 5 | . | .

Assay outcomes: PubChem, The Scripps Research Institute Molecular Screening Center
